Screening data deposited in PubChem BioAssay by National Center for Advancing Translational Sciences (NCATS).
KB-V1 cytotox: KB-V1 MDR subline cytotoxicity; Potency, µM (top dose mostly 46.1 µM), usual class: cytotoxic; 400,000 tested, 3.4% active; KB-V1 MDR cells viability, CellTiter-Glo, 72 h; note: nearly all actives have a fitted effect of over 60% in size
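KB-V1 MDR subline cells in DMEM (phenol-red free, 10% FBS) exposed to compounds in qHTS concentration series for 72 h at 37 degrees C. Viability read by CellTiter-Glo luminescence; concentration-effect curves fitted after normalization and correction.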
KB-3-1 tox: KB-3-1 parental cell cytotoxicity; 400,000 tested, 1.4% active; KB-3-1 viability, CellTiter-Glo ATP luminescence, 72 h; AID 1347075; Potency, µM (series often up to 46.1 µM), hits mostly cytotoxic; note: nearly all actives have a fitted effect of over 60% in size
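72 h, 37 °C compound treatment of KB-3-1 parental cells; CellTiter-Glo added, 10 min, luminescence read. Data corrected against DMSO-only plates and normalized before curve fitting.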
TDP1 cell CPT: DT40-hTDP1 cell growth loss with CPT; Potency, µM (series often up to 46.2 µM), most hits filed as inhibitors; AID 686979; 420,000 tested, 12% active; chicken DT40 Tdp1-/-;hTDP1 cells + 20 nM CPT, ATP luminescence, 48 h; note: nearly all actives have a fitted effect of over 55% in size
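Cell growth measured by CellTiter-Glo luminescence after a minimum 48 h, 37 C compound exposure with 20 nM CPT in Tdp1-knockout DT40 cells stably expressing hTDP1, seeded 400/well; qHTS titration format.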
HT1080 IDH1KD tx: HT-1080 IDH1 knockdown cell toxicity (counter line). AID 686971. 360,000 tested, 2% active. Potency, µM (doses to about 46.1 µM), usual class: cytotoxic. HT-1080 IDH1 knockdown viability, ATP luminescence, 48 h
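HT-1080-IDH1KD cells (IDH1 knocked down), 750/well in RPMI with 5% FBS, treated with compound 48 h at 37 degrees C. Viability by CellTiter-Glo luminescence, normalised to DMSO and no-cell wells; concentration-response curves classed.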
HT1080-NT tox: kills 2HG-producing HT-1080-NT fibrosarcoma cells. HT-1080-NT fibrosarcoma viability, CellTiter-Glo ATP luminescence, 48 h. Potency, µM (top dose mostly 46.1 µM), usual class: cytotoxic. 360,000 tested, 1.6% active. AID 686970;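 note: NT is the 2HG producing partner of a matched IDH1 knockdown line; nearly all actives have a fitted effect of over 55% in size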
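Luminescent CellTiter-Glo readout after 48 hours of compound exposure at 37 degrees C defined viability of HT-1080-NT cells. Activity was normalized to DMSO wells and cell-free media wells; concentration-response curves were fitted and assigned curve classes.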
TDP1 cell noCPT: qHTS for Inhibitors of human tyrosyl-DNA phosphodiesterase 1 (TDP1): qHTS in cells in absence of CPT; DT40 Tdp1-/- hTDP1 cells, no CPT, ATP luminescence, 48 h; Potency, µM (top dose mostly 46.2 µM), most hits filed as inhibitors; 420,000 tested, 15% active; AID 686978, 2013; note: nearly all actives have a fitted effect of over 55% in size
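Chicken DT40 Tdp1-/- cells stably complemented with human TDP1 were seeded at 400 cells/well with DMSO in place of 20 nM camptothecin. After compound pinning, cells grew at least 48 hr at 37 °C; viability read by CellTiter-Glo luminescence.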
Of the large screens only hits and unclear results are named; the others gave an inactive call; ! = repeats disagree. The list is not random: actives were taken first. Their share in the collection is about 19%. Calls come from the whole dose curve; as a rule, active = well fitted curve in the direction sought with a large enough effect; inconclusive = small, poorly fitted or top-dose-only effect, or another doubt; inactive = no such curve, though single readings can be large; an effect the other way counts as inactive or inconclusive.

O=C(O)C1C2CCC(O2)C1C(=O)Nc1cccc(Br)c1 (stereo unspecified)	none
O=C(c1cc2c(s1)-c1ccccc1OC2)N1CCC2(CC1)OCCO2	KB-V1 cytotox 13µM, TDP1 cell CPT inconclusive, HT1080 IDH1KD tx inconclusive, HT1080-NT tox inconclusive, TDP1 cell noCPT inconclusive
COc1ccccc1C(=O)Nc1ccc2nc(SCC(=O)N3CCCc4ccccc43)sc2c1	TDP1 cell CPT 5.17µM, TDP1 cell noCPT 2.91µM (no result: KB-V1 cytotox, KB-3-1 tox, HT1080 IDH1KD tx, HT1080-NT tox)
Cc1ccc(-c2nc3ccccc3c(=O)n2-n2cccc2)cc1	TDP1 cell CPT 16µM, TDP1 cell noCPT 12µM
O=C(Nc1ccc(Cl)cc1C(=O)c1ccccc1)c1ccccc1Br	TDP1 cell CPT inconclusive, TDP1 cell noCPT 2.91µM (no result: KB-V1 cytotox, KB-3-1 tox, HT1080 IDH1KD tx, HT1080-NT tox)
COc1ccc(-n2c(SC)nc3ccccc3c2=O)cc1	TDP1 cell CPT 15µM, TDP1 cell noCPT 18µM
Cc1cc(C(=O)Nc2ccc(S(=O)(=O)N3CCCC3)cc2)cs1	KB-V1 cytotox inconclusive, TDP1 cell CPT inconclusive, HT1080 IDH1KD tx inconclusive, HT1080-NT tox inconclusive, TDP1 cell noCPT inconclusive
CC(C)N(C(=O)CSc1nnc(-c2cc3ccccc3cc2O)n1Cc1ccco1)C(C)C	KB-V1 cytotox 3.3µM, KB-3-1 tox 15µM, TDP1 cell CPT 13µM, HT1080 IDH1KD tx inconclusive, HT1080-NT tox inconclusive, TDP1 cell noCPT 21µM
Cc1onc(-c2ccccc2)c1C(=O)Nc1ccc(S(=O)(=O)N2CCCC2)cc1	TDP1 cell CPT inconclusive
Cc1ccc(Cl)c2sc(NC(=O)c3ccc(S(=O)(=O)N4CCCC4)cc3)nc12	TDP1 cell CPT inconclusive, TDP1 cell noCPT inconclusive (no result: HT1080 IDH1KD tx, HT1080-NT tox)
CN(C)CCCOc1nn(Cc2ccccc2)c2ccccc12	KB-V1 cytotox inconclusive, TDP1 cell CPT inconclusive, HT1080 IDH1KD tx 18.4µM, HT1080-NT tox inconclusive, TDP1 cell noCPT 23.1µM
CN1[C@@H](CC(=O)c2ccccc2)CCC[C@H]1C[C@H](O)c1ccccc1	KB-V1 cytotox inconclusive, TDP1 cell CPT 23.7µM!, TDP1 cell noCPT 20.6µM!
CN1C(=O)CC(=O)N(c2ccccc2)c2cc(Cl)ccc21	none (no result: KB-V1 cytotox, KB-3-1 tox, HT1080 IDH1KD tx, HT1080-NT tox)
CC(C)(C)NCC(O)c1ccccc1Cl (stereo unspecified)	none (no result: KB-V1 cytotox, KB-3-1 tox, HT1080 IDH1KD tx, HT1080-NT tox)
O=C(O)C(Cc1cnc[nH]1)NS(=O)(=O)c1ccc(Br)cc1 (stereo unspecified)	HT1080-NT tox inconclusive
CCc1ccc(-n2c(SC(CC)C(=O)N(CC)CC)nc3n[nH]c(C)c3c2=N)cc1 (stereo unspecified)	TDP1 cell CPT 2.59µM, TDP1 cell noCPT 2.59µM (no result: HT1080 IDH1KD tx, HT1080-NT tox)
CC(C)(C)c1nc(N2CCN(C(=O)c3ccco3)CC2)c2nnn(Cc3ccccc3Cl)c2n1	KB-V1 cytotox 11.6µM, TDP1 cell CPT inconclusive, TDP1 cell noCPT 20.6µM
COc1ccc(CCNC(=O)CCCCn2c(=O)c3ccccc3n(Cc3ccccc3Cl)c2=O)cc1OC	TDP1 cell CPT inconclusive, TDP1 cell noCPT inconclusive (no result: HT1080 IDH1KD tx, HT1080-NT tox)
CCn1c(P(C)(=O)O)nc2cc(NC(=O)c3ccccc3F)ccc21	none
O=C(CCl)Nc1nccs1	KB-V1 cytotox inconclusive, KB-3-1 tox inconclusive, TDP1 cell CPT 2.59µM, HT1080 IDH1KD tx inconclusive, HT1080-NT tox inconclusive, TDP1 cell noCPT 5.8µM
COc1cccc(NP2(=O)OCC(C)([N+](=O)[O-])CO2)c1 (stereo unspecified)	none
C#C[C@@]1(O)CCC2C3CCC4=C/C(=N/OCC(=O)NC(CCC(N)=O)C(=O)O)CC[C@]4(C)C3CC[C@@]21C (stereo partly specified)	none
